Data published in the supplement of paper PMC12636033.
± gives the standard deviation of the averaged measurements. The full ranking holds about 33,000 sequences; the median of “E-score (rank enrichment, -0.5 to 0.5)” is about -0.0068, and the highest 2% start at about 0.24. The full list was thinned out, with the highest values kept by preference.

test system: muMax20 (Max(13-93) K31hArg/K57hArg, M65Nle); experiment: PBM 8-mer E-score (E-score (rank enrichment, -0.5 to 0.5)); higher = stronger preferential binding
Experimental: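 Protein binding microarray (universal PBM chip covering all 10-mers in fixed probe flanks) with chemically synthesized human Max(13-93) bHLH-LZ analogs (not full-length Max) bearing noncanonical residues (hArg, Tha, Aib, Nle at 65) and aromatic Cys staples. Read-out per 8-mer (and its reverse complement): E-score (rank-based enrichment, -0.5 to 0.5) and Z-score of median probe intensity.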

Row | Sequence | PBM 8-mer E-score
1 | TTAAACAA | 0.0932 ± 0.11
2 | AATATTCA | 0.259 ± 0.0058
3 | AGCAGTAT | 0.109 ± 0.0063
4 | CGCCGACC | -0.14 ± 0.057
5 | CACACGTC | 0.0717 ± 0.034
6 | ATGTGATA | 0.24 ± 0.12
7 | ACGGTTCA | -0.138 ± 0.047
8 | ACGTGCCG | 0.207 ± 0.098
9 | CCATAGAC | -0.0388 ± 0.035
10 | AAGTAGCC | -0.0862 ± 0.0056
11 | ATTTTGAG | 0.111 ± 0.012
12 | CATAAAAC | 0.209 ± 0.058
13 | TCACGTAA | 0.0827 ± 0.0065
14 | CTTTCGGC | -0.149 ± 0.041
15 | AGAAAGAT | 0.061 ± 0.093
16 | GCGTGCAC | 0.208 ± 0.024
17 | GATAATAC | 0.204 ± 0.073
18 | GATCCGAA | -0.13 ± 0.057
19 | AGTTAGTC | -0.094 ± 0.036
20 | CTTTTTCA | 0.0825 ± 0.076
21 | AAAGTGTA | 0.12 ± 0.1
22 | CATTGACC | 0.105 ± 0.047
23 | GGAGAACC | -0.142 ± 0.092

Row | Sequence | PBM 8-mer E-score
24 | ATATGATA | 0.273 ± 0.081
25 | CAAGCCAA | -0.034 ± 0.1
26 | AGTTATAT | 0.244 ± 0.012
27 | ATGGTAAA | 0.13 ± 0.053
28 | CCATGTAA | 0.0522 ± 0.048
29 | CACGCGTC | 0.208 ± 0.048
30 | AATAATAC | 0.16 ± 0.018
31 | CACGTGTC | 0.448 ± 0.053
32 | CCGGACAC | -0.238 ± 0.079
33 | AGTATTAA | 0.268 ± 0.03
34 | CCCGCCCG | -0.0341 ± 0.0082
35 | ATATTTAA | 0.344 ± 0.013
36 | AGGCATGC | 0.121 ± 0.03
37 | AAACATAA | 0.246 ± 0.1
38 | ATAAAGAA | 0.264 ± 0.018
39 | CCAAAACC | 0.122 ± 0.057
40 | AAGTTATA | 0.156 ± 0.018
41 | ACGTGGCG | 0.165 ± 0.085
42 | AAATCACA | 0.203 ± 0.026
43 | TCAAGGGA | -0.065 ± 0.048
44 | ACCCGCCC | 0.172 ± 0.024
45 | ATCTGGTA | -0.00159 ± 0.021
46 | CAGGCTCA | -0.0417 ± 0.019

Row | Sequence | PBM 8-mer E-score
47 | ACCCAGTG | -0.0911 ± 0.074
48 | CACGCGAC | 0.245 ± 0.15
49 | ATCCCCGG | -0.16 ± 0.024
50 | ATAGATGA | 0.0906 ± 0.033
51 | ATAATGTA | 0.276 ± 0.0095
52 | AAAACCCC | 0.126 ± 0.077
53 | ATAACTAC | 0.2058 ± 0.0013
54 | ACATGCTA | 0.164 ± 0.071
55 | ATATAATA | 0.302 ± 0.0079
56 | ATACAAGC | 0.243 ± 0.079
57 | CGGCGGAC | -0.282 ± 0.091
58 | GAGTGGCA | -0.0109 ± 0.066
59 | ACGTGTTC | 0.292 ± 0.0076
60 | ATAACGCG | 0.073 ± 0.11
61 | AGAAATAC | 0.0602 ± 0.05
62 | TAATATAA | 0.232 ± 0.018
63 | AGCGTGAT | 0.25 ± 0.013
64 | GATGTGTA | 0.17 ± 0.024
65 | AAGCTACG | 0.0404 ± 0.15
66 | CAGTCCGG | -0.297 ± 0.023
67 | CCGCGACA | -0.0992 ± 0.1
68 | ACCCAATA | 0.132 ± 0.054
69 | CTCAAATA | 0.0362 ± 0.0096

Row | Sequence | PBM 8-mer E-score
70 | CAGTCATA | 0.0326 ± 0.1
71 | CGAAGCTA | -0.176 ± 0.022
72 | CCCAATTC | 0.249 ± 0.0091
73 | ATCACACA | 0.251 ± 0.021
74 | CCAGTCCA | -0.0788 ± 0.061
75 | GACGTGTA | 0.0986 ± 0.0068
76 | CAATTTGG | 0.0732 ± 0.059
77 | AAACTCGG | -0.00029 ± 0.062
78 | AAATACAA | 0.19 ± 0.018
79 | CTATTACC | 0.0779 ± 0.076
80 | ACAAAAAC | 0.178 ± 0.055
81 | CAGCAGGG | -0.114 ± 0.086
82 | AATATATG | 0.208 ± 0.089
83 | AAAAGGCC | 0.294 ± 0.089
84 | TCTGACAA | -0.0236 ± 0.026
85 | ATGTTACA | 0.239 ± 0.025
86 | GTTATACA | 0.195 ± 0.095
87 | AACCCCAA | 0.259 ± 0.015
88 | ATAAGGTA | 0.244 ± 0.019
89 | TAAATCAA | 0.261 ± 0.01
90 | CGACGTGA | 0.124 ± 0.012
91 | TAGTGTGA | 0.15 ± 0.12
92 | ACCATATC | 0.0503 ± 0.19

Row | Sequence | PBM 8-mer E-score
93 | TCACTACA | 0.0656 ± 0.0014
94 | CATTAGAA | 0.0939 ± 0.015
95 | GATCTATA | -0.0926 ± 0.0098
96 | CATTATAA | 0.0818 ± 0.00099
97 | TCTATCAA | 0.184 ± 0.099
98 | ATAATTAT | 0.276 ± 0.0028
99 | CACAGGCC | -0.118 ± 0.0028
100 | GATGCACA | -0.00748 ± 0.045
101 | AGCGCTCC | -0.263 ± 0.015
102 | ACATGCGG | 0.00547 ± 0.099
103 | CGTCTGGA | -0.178 ± 0.11
104 | ACGACACA | -0.0466 ± 0.022
105 | GATTATAA | 0.242 ± 0.016
106 | CCTACCCC | 0.0896 ± 0.026
107 | CACGAGCA | -0.159 ± 0.013
108 | GCATAAGA | 0.107 ± 0.021
109 | AAGAAAGA | -0.00904 ± 0.054
110 | CGCAGTGC | -0.12 ± 0.2
111 | AAGATACT | 0.117 ± 0.038
